Assay results reported in PubChem BioAssay (NCI).
Compounds without any hit were thinned out: in the full panel of roughly 83,000, 20% have a hit.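 Values shown are percent growth following 48 h exposure of cells in 96-well plates to a single concentration of compound; below 10 was considered active.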 Values without a mark were called inactive. The source made the active and inactive calls.

How the values were obtained:
Assay in all cases: NCI-60 one-dose screen, 48 h (100 = growth as untreated, 0 = no growth, -100 = all killed)
Conditions in all cases: 10 µM unless noted
T-47D breast = test system: T-47D breast
BT-549 breast = test system: BT-549 breast
MDA-MB-435 melanoma = test system: MDA-MB-435 melanoma
SW-620 colon = test system: SW-620 colon
MCF7 breast = test system: MCF7 breast
HCT-116 colon = test system: HCT-116 colon
HCC-2998 colon = test system: HCC-2998 colon
KM12 colon = test system: KM12 colon

Structure (SMILES)	growth (T-47D breast)	growth (BT-549 breast)	growth (MDA-MB-435 melanoma)	growth (SW-620 colon)	growth (MCF7 breast)	growth (HCT-116 colon)	growth (HCC-2998 colon)	growth (KM12 colon)
C/C(Cc1ccc(Cl)cc1)=C(\c1ccc(OCCN2CCCCCC2)cc1)c1ccc(OC(=O)C2CCCCC2)cc1	49.1%	86.6%	58.7%	56.9%	29.6%	44%	10.4%	53.1%
COc1cnc2c(c1)C(=O)c1c-2n(CCCN2CCNCC2)c(=O)c2cc([N+](=O)[O-])ccc12	-52.2% (active)	21.7%	-92% (active)	-70% (active)	-63.5% (active)	-93.6% (active)	36.2%	-75.5% (active)
COc1ccc(Cl)cc1Nc1nc(C(F)(F)F)ccc1C(=O)N/N=C/c1cccnc1	46.9%	47.1%	58.4%	47.5%	33.3%	43.2%	53.6%	59.5%
O=C1CC(c2nc3ccccc3[nH]2)CN1C1CCCCC1 (stereo unspecified)	95.6%	97.7%	107%	106%	89.7%	109%	98.7%	107%
CN1CCN(Cc2ccc(NC(=O)c3[nH]ncc3Nc3ccnc4ccsc34)cc2)CC1	65.8%	63.1%	61.7%	20.6%	12.9%	10.1%	33%	12.3%
CC/C=C\C[C@H](O)C/C=C1/C(=O)C=C[C@@H]1C/C=C\CCCC(N)=O	1.28% (active)	-12.6% (active)	23.5%	5.37% (active)	7.66% (active)	-69% (active)	-73.6% (active)	-38.7% (active)
CCCCCCCCCCCCCC(=O)C(C)N (stereo unspecified)	-30.2% (active)	66.9%	78.5%	80.4%	34%	59.2%	55.1%	22.1%
CC1(C)OCC2OC3(C(=O)O)OC(C)(C)OC3C2O1 (stereo unspecified)	95.4%	105%	104%	109%	112%	106%	102%	100%
C[C@@]1(N2C(=O)OC[C@@H]2c2ccccc2)C(=O)N([C@H](CC(=O)N2CCC(N3CCCCC3)CC2)C(=O)NCc2cccc(C(F)(F)F)c2)[C@@H]1/C=C/c1ccccc1	27.4%	78.1%	1% (active)	58.5%	25.3%	44.9%	47.3%	55.9%
Cc1ccc(S(=O)(=O)N(CCc2ccc(Cl)cc2)S(=O)(=O)c2ccc(C)cc2)cc1	82%	98.8%	95.4%	101%	87.9%	93.3%	88.1%	91.7%
Cc1ccc(S(=O)(=O)n2cc(-c3csc(-c4cn(C)c5ncccc45)n3)c3ccccc32)cc1	24.4%	66.9%	3.65% (active)	40%	19.8%	36%	88.4%	29.3%
COc1ccc(CCN2CC=Cn3c2nc2ccccc2c3=O)cc1	75%	17.2%	-4.94% (active)	25.9%	18.9%	10.2%	5.15% (active)	4.27% (active)
COc1ccc(/C=C/C(=O)c2ccc(NC(=O)c3cc4cc5ccccc5nc4s3)cc2)cc1OC	87.7%	104%	102%	105%	80.3%	91.6%	104%	76.3%
CSc1ncnc2c1ncn2C1CCCO1 (stereo unspecified)	107%	102%	101%	116%	104%	101%	113%	110%
CCN(CC)CC(O)c1cc(-c2ccc(Cl)cc2)nc2c(C)c(Cl)ccc12 (stereo unspecified)	-89.2% (active)	-36.1% (active)	-90% (active)	-85.8% (active)	-92% (active)	-100% (active)	-97.4% (active)	-100% (active)
O=c1c2c3c(sc2n2c(CCl)nnc2n1Cc1ccccc1)CCCC3	-69.9% (active)	-93.5% (active)	-64.5% (active)	-82.9% (active)	-79.9% (active)	-56.2% (active)	-69.3% (active)	-69.6% (active)
CCN(C(=O)CN1CCN(c2cc3c(cc2F)c(=O)c(C(=O)O)cn3C2CC2)CC1)c1nc(-c2ccc(OC)cc2)cs1	78.7%	73.1%	53.2%	49%	73.9%	40%	85.4%	52.9%
O=C(CCN1CCOCC1)Nc1ccc(Cn2nnc3c2C(=O)c2nnn(Cc4ccc(NC(=O)CCN5CCOCC5)cc4)c2C3=O)cc1	-3.09% (active)	29.6%	-76.2% (active)	30.7%	-56.3% (active)	-15.6% (active)	-7.48% (active)	43%
C=C1CCC2C3(C)COC(c4ccccc4Br)OC3CCC2(C)C1C/C=C1/C(=O)OCC1OC(C)=O (stereo unspecified)	-68.9% (active)	-74.2% (active)	-38.6% (active)	-73.1% (active)	-68.9% (active)	-91% (active)	55.4%	-56.7% (active)

Structure (SMILES)	growth (T-47D breast)	growth (BT-549 breast)	growth (MDA-MB-435 melanoma)	growth (SW-620 colon)	growth (MCF7 breast)	growth (HCT-116 colon)	growth (HCC-2998 colon)	growth (KM12 colon)
CN1CCN(Cc2ccc(NC(=O)c3cncc(C#Cc4cnc(N)c5cccnc45)c3)cc2C(F)(F)F)CC1	26.2%	38.9%	7.67% (active)	1.78% (active)	26.8%	3.52% (active)	30.2%	8.81% (active)
Cc1[nH]n(-c2ccccc2)c2nc3nncc3c(-c3ccc(Cl)cc3)c12	93.6%	111%	98.1%	93.3%	93.9%	93.9%	109%	97%
C#Cc1nc2ccccc2c(=O)[nH]1	-30.6% (active)	-61.2% (active)	-58.2% (active)	-63.7% (active)	-25% (active)	-64.2% (active)	-41.1% (active)	-65.7% (active)
OC(c1cccc(C(F)(F)F)c1)c1cnccc1NC1CCCCCC1 (stereo unspecified)	-3.18% (active)	71.4%	32.6%	3.19% (active)	-6.03% (active)	14.4%	-70.1% (active)	3.96% (active)
Oc1ccc2c(=S)cc(-c3ccc(Br)cc3)oc2c1O	2.92% (active)	44.6%	23.3%	5.25% (active)	-31.9% (active)	-22% (active)	73.8%	12.9%
COc1ccc(-c2cc(NC(=O)Nc3ccc(O)cc3)no2)cc1	70.5%	64.5%	67.6%	76.3%	70.2%	90%	82.7%	20.8%
O=C(O)c1ccccc1Nc1cccc(S(F)(F)(F)(F)F)c1	85.8%	106%	101%	94%	93.1%	98.3%	108%	100%
COc1cccc(/C=C\C(=O)c2ccccc2)c1	56.5%	97.4%	72.9%	15%	11.5%	16.2%	104%	8.52% (active)
CCCNc1nc(SC)nc(-c2cccc(N)c2)c1C#N	86.2%	97.7%	103%	98.7%	89.1%	96.3%	108%	101%
O=C(Nc1ccc(Nc2cc(Nc3ccccc3)ncn2)cc1)Nc1cc(C(F)(F)F)ccc1F	24.1%	85.3%	75.8%	120%	51.6%	63.7%	93.7%	23.3%
COc1ccc(C/C(C)=C(\c2ccc(OCCN3CCCCCC3)cc2)c2ccc(OC(=O)C3CCCCC3)cc2)cc1	38.1%	83.7%	68.8%	64.8%	29.3%	38.5%	56.9%	63.1%
O=C(/C=C\c1ccc2ccccc2n1)c1cc(Cl)ccc1O	28.3%	71.5%	51.8%	29%	27.9%	48.6%	84.4%	74.2%
COc1ccccc1/C=C(/C(=O)c1ccccc1)c1ccccc1	103%	92.4%	107%	101%	110%	83.5%	107%	98.1%
O=C(O)c1cn(C2CC2)c2cc(N3CCN(Cc4nc5c(cnn5-c5ccc([N+](=O)[O-])cc5)c(=O)[nH]4)CC3)c(F)cc2c1=O	104%	96.1%	100%	105%	91.5%	99.8%	112%	107%
O=C(NC(Cc1ccccc1)C(=O)CCl)OCc1ccccc1 (stereo unspecified)	70.7%	41.4%	16.1%	48.4%	29%	45.9%	97.1%	89.1%
CCN(CC)CC(C)Nc1ccc([N+](=O)[O-])c2sc3ccccc3c(=O)c12 (stereo unspecified)	31.2%	60.4%	24.1%	19.1%	7.9% (active)	24.5%	41.3%	29.2%
CN1CCOCCOCCOc2ccccc2NC(=O)c2nc(cnc2N)-c2ccc(cc2)S1(=O)=O	80.1%	48.1%	58.3%	48.7%	31.1%	29.1%	32.2%	33.3%
O=C1Nc2ccccc2/C1=C/C(=N/c1nnc(-c2ccc(Cl)cc2)s1)c1ccccc1	65.9%	31.9%	41.7%	-52.6% (active)	28.5%	-58.5% (active)	99.8%	66.4%
Cc1ccc(N)cc1F	184%	116%	100%	107%	94.2%	86.8%	106%	99.7%

Structure (SMILES)	growth (T-47D breast)	growth (BT-549 breast)	growth (MDA-MB-435 melanoma)	growth (SW-620 colon)	growth (MCF7 breast)	growth (HCT-116 colon)	growth (HCC-2998 colon)	growth (KM12 colon)
CCOC(=O)C(Cc1cc(I)c(O)c(I)c1)NC(=O)c1ccccc1 (stereo unspecified)	86.6%	101%	100%	94.4%	92.5%	96.2%	119%	102%
Cn1cc(-c2csc(-c3cn(C)c4ncccc34)n2)c2ccccc21	31.8%	22%	-40.1% (active)	20.7%	13%	20.5%	37.6%	23.1%
CC(C)CC(CC1=CCC2CC1C2(C)C)C1=C(O)C(C)(C)C(=O)C(C)(C)C1=O (stereo unspecified)	4.63% (active)	-6.03% (active)	11%	14.2%	7.94% (active)	6.3% (active)	17.6%	9.6% (active)
Nc1nc2c(c3ncccc13)C(c1ccc(Cl)c(Cl)c1)Cc1ncccc1-2 (stereo unspecified)	16%	31.1%	6.95% (active)	21.7%	12.2%	18.4%	41.7%	21.5%
COc1cc2c(cc1O)CCc1cc(O)cc(OC)c1-2	98%	79.9%	96.2%	109%	97.8%	93.7%	110%	97.4%
Cc1cc(=O)oc2cc(Oc3nc(-c4cccs4)cn4c(-c5cccs5)cnc34)ccc12	54.7%	25%	61.3%	56.7%	59.9%	58.7%	78.1%	59.6%
COc1ccc(-c2c3c(nc4n[nH]c(-c5ccc(Cl)cc5)c24)-c2ccccc2C(=O)C3=O)cc1	17%	20.5%	-86.2% (active)	-66.1% (active)	1.77% (active)	-44.5% (active)	-25.5% (active)	-20.6% (active)
CN[C@@]12CC3(C=CC(=O)C=C3)O[C@]1(Cc1ccc(OC)cc1)N(C)C(=O)N2	47.8%	44.3%	31.4%	24.6%	16.4%	4.01% (active)	100%	98.2%
CCOC(=O)C(C#N)C1CCCCC1 (stereo unspecified)	91.1%	90.1%	97.6%	106%	123%	99.4%	102%	107%
COc1cc2c(c(OC)c1OC)-c1ccc(N=NC(N)=S)c(=O)cc1[C@@H](NC(C)=O)CC2	62.2%	-37.5% (active)	0.0927% (active)	17.3%	8.57% (active)	-28.4% (active)	-13.6% (active)	-31.1% (active)
O=C(O)c1cccc2c1-c1ccccc1C2=O	93.1%	85.8%	97.7%	95.7%	92.3%	92.6%	99%	97.9%
NS(=O)(=O)c1ccc(Nc2nc3n[nH]c(Nc4ccccc4)c3c(=O)[nH]2)cc1	87.3%	99.1%	103%	104%	98.5%	112%	112%	100%
COc1ccc(-c2csc(NC(=O)CN3CCN(c4cc5c(cc4F)c(=O)c(C(=O)O)cn5C4CC4)CC3)n2)cc1	16.6%	9.62% (active)	14.4%	16%	12.8%	9.62% (active)	36.4%	15.3%
Nc1cccc(NC(=O)C(=O)Nc2cccc(N)c2)c1	105%	127%	102%	95.5%	100%	80.2%	105%	98.7%
C=CC[N+]1(CC)CCN=C1CCCCCCCCCCCCCCCCC (stereo unspecified)	-62.9% (active)	-75.9% (active)	-85% (active)	-89.7% (active)	-81.7% (active)	-100% (active)	-73.5% (active)	-97.9% (active)
COc1ccc(C(=O)/C=C/c2c[n+](=O)c3ccc(F)cc3n2[O-])cc1	93.1%	103%	119%	109%	98.9%	103%	104%	113%
CCC(=O)OCc1cccc(OC)c1	95.3%	103%	97.7%	108%	105%	95.1%	101%	108%
COc1ccc(-n2cc(-c3ccccc3)c3c(SCC(=O)N/N=C/c4ccc([N+](=O)[O-])cc4)ncnc32)cc1	98.7%	97.8%	109%	103%	92.5%	105%	97.7%	101%
CN1/C(=C\C=C\C2=[N+](C)c3ccccc3C2(C)C)C(C)(C)c2ccccc21	-9.24% (active)	-17.7% (active)	-48.9% (active)	8.18% (active)	-2.53% (active)	0.854% (active)	-60.8% (active)	-64.9% (active)
